Reference: PubChem BioAssay (EPA / NIEHS)
The source made the active and inactive calls. The calls were made as follows: active = hit-call score of the fitted dose curve at least 0.9, where 1 is the maximum; inactive = score below 0.9.

read-out: Pyruvate Dehydrogenase Kinase 4 (PDK4), PDK4 (gene 5166); test: LTEA_HepaRG_PDK4: Life Technologies and Expression Analysis (LTEA) Assay for Pyruvate Dehydrogenase Kinase 4 (PDK4) using HepaRG (AID 2283525); conditions: mRNA level, 48 h; actives raise or lower the signal
Procedure: LTEA_HepaRG is a cell based, multiplexed-readout assay that uses HepaRG, a human liver cell line, with measurements taken at 48 hours after chemical dosing on a 96-well plate.LTEA_HepaRG_PDK4 is one of 102 assay component(s) measured in the LTEA HepaRG cell culture assay. It is a marker of Diseases associated with PDK4 including Platelet Glycoprotein Iv Deficiency and Diabetes Mellitus, Noninsulin-Dependent.Data from the assay component LTEA_HepaRG_PDK4 was analyzed into 1 endpoint. This assay endpoint, LTEA_HepaRG_PDK4, was analyzed with bidirectional fitting relative to DMSO as the negative control and baseline of activity. Using a type of inducible reporter, measures of mRNA induction for gain or loss-of-signal activity can be used to understand regulation of transcription factor activity. To generalize the intended target to other relatable targets, this assay endpoint is annotated to the kinase intended target family, where the subfamily is serine/threonine kinase.
A total of 1060 chemcials from the ToxCast library were tested in eight-point concentration-response experiments. Cell culture and cytotoxicity assays were conducted at Thermo Fisher Scientific's Custom Services facility (Madison, WI). A single lot of human HepaRG cells (Thermo Fisher Scientific, Frederick, MD) was used for the cell culture experiments. 96-well format collagen type I coated plates of human HepaRG cells were prepared using established methods. Briefly, cryopreserved HepaRG cells were thawed, plated at a density of approximately 100,000 cells/well in HepaRG Thaw, Plate, and General Purpose media (HPRG770, Thermo Fisher Scientific), and incubated for 48 hours. 0.5% DMSO was selected as vehicle control to balance the requisite need of DMSO in HepaRG cultures to maintain differentiation (for example, baseline metabolism, proportions of hepatocytes vs. cholangiocytes), while enabling further hepatic receptor pathway activation (for example, PXR and CAR) in response to chemical exposure. 48 hours after plating, the culture medium was replaced with HepaRG Serum-Free Incudtion Media. Cells were exposed to each test chemical in duplicate and maintained in CO2 incubators for another 48 hours. Chemical plates were thawed to room temperature and 200x concentrations of treatment groups were prepared. 8-point conentration-reponse curves were made with the highest exposure at 100 uM, followed by half-log dilutions, all in 0.5% DMSO. Each test plate contained variouse controls, induction positive controls (1mM phenobarbital), cytotoxicity positive controls ([…] aflatoxin B1), vehicle controls (0.5% DMSO), and total lysis controls (0.5% DMSO). Cell morphology images were taken using an Essen IncuCyte FLR automated microscope, with six 96-well plates imaged in about 24 minutes. Images were captured and exported and JPEG files. Spent culture media was transfered to black-well plates for the LDH assay, and remaining media was sorted at -80 C for later use. Cells were treated with RLT buffer and frozen until shipped for gene expression analysis. Total RNA was isolated from the cell suspension in 75 uL of Buffer RLT (Qiagen, Germantown, MD 20874) by Quintiles/Expression Analysis (Durham, NC) using a custom isolation procedure. Total RNA from each plate well was transferred to a preamplification plate. Fluidigm's 96.96 Dynamic ArrayTM (Fluidigm, Amsterdam, the Netherlands) technology was used for gene expression analyses by quantitative reverse transcription polymerase chain reaction (qRT-PCR, performed by Quintiles/Expression Analysis, Durham, NC)89. Standard TaqManTM Assays (Applied Biosystems/ThermoFisher Scientific, Foster City, CA) were used to assess the expression of 93 genes selected based on their selectivity and sensitivity to important hepatic receptors known to be modulated by environmental chemicals; importance in human hepatocyte functionality; and hepatotoxicity. […]

For `CN(C)C(=S)S`, which outcome is on record?
The outcome was “inactive”.

`Clc1cccc(Cl)c1Cl` was tested. Which outcome did it give?
The outcome was “inactive”.

Which outcome does the source give for `CC(C)O.CC(C)O.OCCN(CCO)CCO.OCCN(CCO)CCO.[Ti]` here?
The outcome was “inactive”.

How did the outcome turn out when `O=C(N[C@H]1CN2CCC1CC2)c1ccc2c(c1)OCCO2` was run?
The outcome was “inactive”.

For `Clc1cccc(Cl)c1`, which outcome is on record?
Its outcome is “inactive”.

How did the outcome turn out when `Oc1c(Cl)cc(Cl)cc1Cl` was run?
Its outcome is “inactive”.

Which outcome does the source give for `Cc1cc(C)cc(C)c1` here?
The outcome was “inactive”.

With `N#Cc1cccnc1` as the compound, how does the outcome read?
Its outcome is “inactive”.

How did the outcome turn out when `CCCCCCCCCCCCc1cccc(S(=O)(=O)O)c1` was run?
The outcome was “inactive”.

For `COc1ccccc1N`, which outcome is on record?
The outcome was “inactive”.

With `O=C(O)C1(c2ccc3c(c2)OC[C@H](Cc2ccc(-c4ccccc4)cc2)[C@H]3O)CCCC1` as the compound, how does the AC50 read?
The AC50 was 11.4 µM (active).

`Oc1cc(Cl)c(Cl)cc1Cl` was tested. Which outcome did it give?
The outcome was “inactive”.

For `CC(C)(C)c1ccccc1O`, which outcome is on record?
The outcome was “inactive”.

With `OCCN(CCO)CCO` as the compound, how does the outcome read?
The outcome was “inactive”.
